HCV inh: blocks hepatitis C virus. Huh7.5.1 HCVcc-Cre infection, luciferase reporter, 44 h. Potency, µM (doses to about 41.8 µM), for inactives: top-dose activity change, negative = inhibition, actives largely listed as inhibitors. actives 3.4% (n = 340,000). AID 651820; active = well fitted inhibition curve with a large enough effect; inconclusive = small, poorly fitted or top-dose-only effect, or another doubt; inactive = no such curve, though single readings can be large or run the other way; also: potency is read from the fitted curve at half-maximal effect
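Whole-lifecycle infectious HCVcc-Cre system; cells 1,000/well, compound then virus (~0.5 moi) added 4 h after plating, 44 h culture. Luciferase read 15 sec following 15 min substrate incubation, room temp.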
HCMV inh: blocks human cytomegalovirus replication; actives 4.5% (n = 410,000); HFF cells, HCMV-luciferase reporter, 72 h; stronger effect = lower value; activity change, negative = inhibition, % at 57.5 µM; in the data active = activity change below about -60%; inconclusive = no clear call, values can overlap the other calls; inactive = above about -39%
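Two-dose cell screen: HFF monolayers treated with compounds and infected with luciferase-expressing HCMV at 1 PFU/cell, 72 h at 37C, then lysed for luciferase measurement.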
Marburg entry inh: Marburg virus entry inhibition | Marburg virus pseudotyped entry inhibition, cell reporter | Potency, µM (top dose mostly 37.8 µM), without a hit: at the highest dose activity change, negative = inhibition, usual class: inhibitors | actives 1.8% (n = 300,000) | AID 540276; calls by dose curve; tested in HEK293 cells; also: potency is read from the fitted curve at half-maximal effect
FMDV antiviral: foot and mouth disease virus antiviral activity; FMDV antiviral cell-based qHTS; Potency, µM (titrated, usually from 57.9 µM), inactives show top-dose activity change, negative = inhibition, most hits filed as inhibitors; actives 1.2% (n = 410,000); AID 1159524; calls by dose curve; tested in HEK293T cells; also: read-out not given here; potency is read from the fitted curve at half-maximal effect; nearly all actives have a fitted effect of over 45% in size
Lassa entry inh: inhibitors of Lassa virus binding or cell entry. Lassa virus pseudotype entry inhibition, cell reporter. Potency, µM (top dose mostly 37.9 µM), for inactives: at the highest dose activity change, negative = inhibition, actives largely listed as inhibitors. actives 1.2% (n = 300,000); calls by dose curve; tested in HEK293 cells; also: potency is read from the fitted curve at half-maximal effect; nearly all actives have a fitted effect of over 50% in size
Starred values were filed as active, the others as inactive; [ ] = dose if it differs, or a comment. Compounds with a hit are over-represented: about 7.9% of the library has one in this group of screens. % is scaled to controls: 0 for no effect and ±100 for the full control effect.

`N#C/C(=C\c1ccc(Sc2ccc(Cl)cc2)o1)c1nc2ccccc2[nH]1` gave HCV inh inconclusive, HCMV inh -67.8*, Marburg entry inh inconclusive, FMDV antiviral -30.0% and Lassa entry inh -16.1%.
For O=C1COc2ccc(S(=O)(=O)CCC(=O)N3CCN(c4cccc(C(F)(F)F)c4)CC3)cc2N1 the results were HCV inh inconclusive, HCMV inh -67.9*, Marburg entry inh inconclusive, FMDV antiviral inconclusive and Lassa entry inh inconclusive.
Cc1ccc(NC(=O)CSc2nc(=O)n(Cc3ccccn3)c3c2CCC3)cc1F was read as HCMV inh -35.8, FMDV antiviral -24.2% and Lassa entry inh -7.6%[46.1 µM].
For CCNC(=O)Cc1c(OC)ccc2cc(Br)ccc12 the results were HCV inh -9.5%, HCMV inh -36.5 and FMDV antiviral -9.2%.
Screening CCOc1ncccc1C(=O)Nc1cc(S(=O)(=O)N(CC)CC)ccc1N1CCOCC1 returned HCV inh inconclusive, HCMV inh -65.9* and FMDV antiviral inconclusive.
O=C([C@@H]1C[C@@H](Sc2nc3ccccc3[nH]2)CN1Cc1ccc(C(F)(F)F)cc1)N1CCN(c2ccccc2F)CC1 was read as FMDV antiviral -13.5%.
For CCOC(=O)c1c(C)nc2sc(C(N)=O)c(N)c2c1-c1ccccc1 the results were HCV inh -21.2%, HCMV inh -62.0*, Marburg entry inh -14.7%, FMDV antiviral -20.2% and Lassa entry inh -17.2%.
For O=c1[nH]c(=O)n(-c2ccccc2)c2c1C(C(F)(F)F)(C(F)(F)F)N=C(CCC1CCCCC1)N2 the results were HCV inh inconclusive, HCMV inh -10.1, Marburg entry inh inconclusive, FMDV antiviral 25.1µM* and Lassa entry inh 11.2µM*.
NC(=O)c1ccccc1NC(=O)c1cccc(C(=O)Nc2ccccc2C(N)=O)n1 was read as HCV inh 3.6%, HCMV inh -37.4, Marburg entry inh inconclusive, FMDV antiviral -5.0% and Lassa entry inh inconclusive.
CCn1c(=N)n(CC(=O)c2ccc(OC)cc2)c2ccccc21 was read as HCV inh -14.7%, HCMV inh 22.8, Marburg entry inh 10µM*, FMDV antiviral -4.5% and Lassa entry inh inconclusive.
CN1CCc2c(sc(NC(=O)C3COc4ccccc4O3)c2C(N)=O)C1 (stereo not given) was read as HCMV inh -62.6*, Marburg entry inh 16.5%, FMDV antiviral 15.6% and Lassa entry inh inconclusive.
Clc1cccc(Cc2c(-c3ccco3)nc3ccc(Cl)cn23)c1 was read as HCMV inh -18.3 and FMDV antiviral 39.8µM*.
Screening COc1ccccc1C(=O)NCCC(=O)Nc1ccc(S(=O)(=O)N2C(C)CCCC2C)cc1 (stereo not given) returned HCV inh 10µM*, HCMV inh -10.8 and FMDV antiviral -19.4%.
`O=C(Nc1cccc(Cl)c1)c1c(NC(=O)C(F)(F)F)sc2c1CCCC2` gave HCMV inh -105.5*, FMDV antiviral inconclusive and Lassa entry inh inconclusive.
For CCOc1ccc2c(S(=O)(=O)O)cccc2c1[N+](=O)[O-] the results were HCV inh 8.7%, HCMV inh -26.5, Marburg entry inh 10.0%, FMDV antiviral -10.4% and Lassa entry inh 15.6%.
O=C(Oc1ccc(/C=N/Nc2ccccc2)cc1)c1ccccc1 was read as HCV inh 1.0%, HCMV inh 96.3, Marburg entry inh 34.0%, FMDV antiviral 14.5% and Lassa entry inh -8.9%.
Cc1ccc(S(=O)(=O)NCCn2nc(C)cc2C)cc1 was read as HCV inh -2.4%, HCMV inh 19.4, Marburg entry inh 17.2%[46.1 µM], FMDV antiviral 13.3% and Lassa entry inh inconclusive.
For COc1ccc(-c2cc(C(=O)NCCc3ccccc3)c3c(-c4ccc(Cl)cc4)[nH]nc3n2)cc1 the results were HCMV inh -97.7*, FMDV antiviral -13.2% and Lassa entry inh -12.9%[46.1 µM].
For CN(C(=S)Oc1ccc(C(=O)Nc2ccccc2)cc1)c1ccccc1 the results were HCV inh inconclusive, HCMV inh -67.2*, Marburg entry inh inconclusive, FMDV antiviral -11.0% and Lassa entry inh inconclusive.
`COCC(=O)OC/C(O)=C(\C#N)c1nc2ccccc2[nH]1` gave HCV inh -15.2%, HCMV inh -99.2*, Marburg entry inh inconclusive, FMDV antiviral inconclusive and Lassa entry inh inconclusive.
`Cc1ccc(CNc2nc(C)c(-c3ccn(CCN4CCOCC4)n3)s2)o1` gave FMDV antiviral -11.5%.

Assay outcomes: PubChem, National Center for Advancing Translational Sciences (NCATS)
